Measured values published in PubChem BioAssay (EPA / NIEHS).
The source made the active and inactive calls. Rule for the calls: active = hit-call score of the fitted dose curve at least 0.9, where 1 is the maximum; inactive = score below 0.9.

How the values were obtained:
[1] = APR_HepG2_NuclearSize_72hr: Apredica 72-hour HepG2 Assay for Nuclear Size (AID 2282925); settings: high-content imaging, actives raise or lower the signal
Summary of the method: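 Nuclear size was read by high-content imaging of Hoechst 33342 stain after formaldehyde fixation. Compounds ran 72 h on HepG2 at 0.39 to 200 uM, with final DMSO 0.5% v/v. Curves fitted both directions relative to DMSO control.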

[2] = ATG_CRE_CIS: Attagene CIS-FACTORIAL HepG2 Assay for human cAMP Responsive Element (CRE) binding protein 3 (AID 2282926); settings: HepG2 CRE cis-reporter, Attagene multiplexed mRNA; actives raise or lower the signal
Summary of the method: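 Cells carrying cis-regulated reporter constructs respond through their own endogenous factors. After 24 h treatment, RNA is reverse-transcribed, amplified, labelled and sized by capillary electrophoresis; up- and down-regulation are both scored against vehicle.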

[3] = biological target: CCAAT/enhancer-binding protein beta (Homo sapiens) (UniProt P17676); test: ATG_C_EBP_CIS: Attagene CIS-FACTORIAL HepG2 Assay for human CCAAT/Enhancer Binding Protein (C/EBP) beta (AID 2282927); settings: HepG2 Attagene cis-factorial transcription factor reporter; actives raise or lower the signal
Sequence of CCAAT/enhancer-binding protein beta (Homo sapiens) (P17676 whole entry, looked up, the tested form may be a part): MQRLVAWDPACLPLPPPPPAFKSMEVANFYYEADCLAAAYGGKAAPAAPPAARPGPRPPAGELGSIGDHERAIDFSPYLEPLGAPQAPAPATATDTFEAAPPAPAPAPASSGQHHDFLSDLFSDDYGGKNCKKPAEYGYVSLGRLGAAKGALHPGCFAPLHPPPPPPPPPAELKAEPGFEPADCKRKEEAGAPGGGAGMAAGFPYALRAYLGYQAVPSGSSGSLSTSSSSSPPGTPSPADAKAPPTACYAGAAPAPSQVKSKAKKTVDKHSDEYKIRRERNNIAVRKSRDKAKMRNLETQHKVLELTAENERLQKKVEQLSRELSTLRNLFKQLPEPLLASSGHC
Summary of the method: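 Endogenous C/EBPb-driven reporter transcripts measured in transfected human HepG2 cells at 24 h via RT-PCR and capillary electrophoresis of labelled fragments. Activity fitted in both directions relative to DMSO baseline.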

[4] = ATG_CMV_CIS: Attagene CIS-FACTORIAL HepG2 Assay for human CMV (Internal Marker) (AID 2282928); settings: HepG2 CMV promoter reporter, transcription factor profiling; actives raise or lower the signal;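 note: endpoint acts as a background internal control marker rather than a target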
Summary of the method: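 Bidirectional fits against DMSO are applied to reporter mRNA, read by RT-PCR with capillary electrophoresis, from HepG2 cells exposed 24 h. The endpoint serves as an internal CMV background marker within the cis-factorial reporter panel.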

[5] = ATG_DR4_LXR_CIS: Attagene CIS-FACTORIAL HepG2 Assay for human Liver X Receptor (LXR), DR4 submotif (AID 2282929); settings: HepG2 Attagene DR4 cis-reporter, mRNA transcription; actives raise or lower the signal
Summary of the method: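 Endogenous factor activity at a DR4 cis-element is read as reporter mRNA in transiently transfected HepG2 cells. Exposure lasts 24 h; transcripts are amplified, fluorescently labelled and sized by capillary electrophoresis, with DMSO as baseline.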

[6] = biological target: Aryl hydrocarbon receptor (Homo sapiens) (UniProt P35869); test: ATG_Ahr_CIS: Attagene CIS-FACTORIAL HepG2 Assay for human Aryl Hydrocarbon Receptor (Ahr) (AID 2282930); settings: HepG2 AhR cis-factorial reporter transcription; actives raise or lower the signal
Sequence of Aryl hydrocarbon receptor (Homo sapiens) (P35869 whole entry, looked up): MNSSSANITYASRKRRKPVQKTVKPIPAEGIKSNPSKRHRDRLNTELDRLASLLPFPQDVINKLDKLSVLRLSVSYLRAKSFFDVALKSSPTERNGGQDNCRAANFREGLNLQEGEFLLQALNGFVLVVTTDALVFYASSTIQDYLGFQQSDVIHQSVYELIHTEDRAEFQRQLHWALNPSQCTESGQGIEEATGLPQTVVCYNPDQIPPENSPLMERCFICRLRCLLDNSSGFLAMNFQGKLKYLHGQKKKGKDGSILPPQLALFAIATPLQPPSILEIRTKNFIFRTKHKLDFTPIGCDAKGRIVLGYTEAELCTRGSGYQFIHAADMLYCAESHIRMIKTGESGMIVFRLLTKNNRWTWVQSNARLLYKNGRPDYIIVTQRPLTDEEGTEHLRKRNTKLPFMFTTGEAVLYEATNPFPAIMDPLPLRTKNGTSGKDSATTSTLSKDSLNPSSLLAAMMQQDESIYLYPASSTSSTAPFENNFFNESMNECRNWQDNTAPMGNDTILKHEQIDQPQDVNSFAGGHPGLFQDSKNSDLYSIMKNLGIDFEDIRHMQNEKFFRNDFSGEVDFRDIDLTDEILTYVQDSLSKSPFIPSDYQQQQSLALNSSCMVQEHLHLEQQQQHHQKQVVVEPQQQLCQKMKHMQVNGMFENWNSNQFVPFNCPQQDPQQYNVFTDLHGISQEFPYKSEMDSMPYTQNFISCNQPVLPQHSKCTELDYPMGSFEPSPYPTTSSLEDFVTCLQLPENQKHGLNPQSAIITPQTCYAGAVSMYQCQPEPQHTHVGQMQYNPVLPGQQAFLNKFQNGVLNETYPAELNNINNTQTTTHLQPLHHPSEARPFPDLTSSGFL
Summary of the method: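 Reporter mRNA levels, quantified by RT-PCR and fluorescent capillary electrophoresis, reflect endogenous AhR transcriptional activity in HepG2 cells carrying transfected cis-promoter reporter constructs. Readout at 24 h post-dose; gain or loss fitted against DMSO baseline.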

[7] = ATG_AP_1_CIS: Attagene CIS-FACTORIAL HepG2 Assay for human Activator Protein 1 (AP-1) (AID 2282931); settings: HepG2 Attagene cis-factorial AP-1 reporter mRNA; actives raise or lower the signal
Summary of the method: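 Fluorescence of labelled PCR fragments separated by capillary electrophoresis gives reporter mRNA levels. HepG2 with transfected cis-regulated reporter units, 24 h exposure; DMSO serves as baseline for bidirectional curve fits.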

[8] = ATG_AP_2_CIS: Attagene CIS-FACTORIAL HepG2 Assay for human Activator Protein 2 (AP-2) (AID 2282932); settings: HepG2 AP-2 cis-reporter, Attagene transcription factor profiling; actives raise or lower the signal
Summary of the method: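 Endogenous transcription factor activity is reported through transfected multiplex reporter constructs in HepG2, after 24 h of compound exposure. Transcripts were quantified by RT-PCR and capillary electrophoresis of fluorescent fragments. Bidirectional fit against DMSO.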

[9] = ATG_BRE_CIS: Attagene CIS-FACTORIAL HepG2 Assay for human Bone Morphogenetic Protein (BMP) Response Element (BRE) (AID 2282933); settings: HepG2 BMP response element reporter, Attagene transcription factor profiling; actives raise or lower the signal
Summary of the method: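 Transient MRTU transfection of human HepG2 liver cells; 24 h compound treatment; total RNA isolated, reverse-transcribed, PCR-amplified, 6-FAM labelled, HpaI-cut, capillary electrophoresis. DMSO = negative control/baseline, bidirectional fit.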

[10] = biological target: Retinoic acid receptor alpha (Homo sapiens) (UniProt P10276); test: ATG_DR5_RAR_CIS: Attagene CIS-FACTORIAL HepG2 Assay for human Retinoic Acid Receptor Alpha (RARE), DR5 submotif (AID 2282934); settings: HepG2 Attagene cis-factorial RARE DR5 reporter, mRNA; actives raise or lower the signal;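 for AC50: reporter responds to endogenous RAR alpha beta and gamma in HepG2 not RARA alone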
Sequence of Retinoic acid receptor alpha (Homo sapiens) (P10276 whole entry, looked up): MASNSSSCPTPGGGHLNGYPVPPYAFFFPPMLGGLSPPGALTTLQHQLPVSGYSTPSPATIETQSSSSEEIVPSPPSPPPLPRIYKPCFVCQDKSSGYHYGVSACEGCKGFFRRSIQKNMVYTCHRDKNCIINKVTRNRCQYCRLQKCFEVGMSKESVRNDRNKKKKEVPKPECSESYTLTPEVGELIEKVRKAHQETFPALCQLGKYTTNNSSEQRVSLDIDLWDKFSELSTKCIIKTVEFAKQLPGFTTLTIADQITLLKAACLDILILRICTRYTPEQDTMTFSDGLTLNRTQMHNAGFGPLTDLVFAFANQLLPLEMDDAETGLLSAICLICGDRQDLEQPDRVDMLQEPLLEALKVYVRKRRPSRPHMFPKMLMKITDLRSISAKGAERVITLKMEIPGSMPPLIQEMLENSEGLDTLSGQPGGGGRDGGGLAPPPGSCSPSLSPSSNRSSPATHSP
Summary of the method: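 Reporter transcripts from a DR5-regulated unit, measured via RT-PCR plus capillary electrophoresis, reflect endogenous RAR activity in transiently transfected human HepG2 liver cells. Exposure lasted 24 h; gain or loss of signal scored against DMSO.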

[11] = biological target: Transcription factor E2F1 (Homo sapiens) (UniProt Q01094); test: ATG_E2F_CIS: Attagene CIS-FACTORIAL HepG2 Assay for human E2F Transcription Factor 1 (AID 2282935); settings: HepG2 Attagene cis-reporter, E2F reporter RNA transcripts; actives raise or lower the signal
Sequence of Transcription factor E2F1 (Homo sapiens) (Q01094 whole entry, looked up): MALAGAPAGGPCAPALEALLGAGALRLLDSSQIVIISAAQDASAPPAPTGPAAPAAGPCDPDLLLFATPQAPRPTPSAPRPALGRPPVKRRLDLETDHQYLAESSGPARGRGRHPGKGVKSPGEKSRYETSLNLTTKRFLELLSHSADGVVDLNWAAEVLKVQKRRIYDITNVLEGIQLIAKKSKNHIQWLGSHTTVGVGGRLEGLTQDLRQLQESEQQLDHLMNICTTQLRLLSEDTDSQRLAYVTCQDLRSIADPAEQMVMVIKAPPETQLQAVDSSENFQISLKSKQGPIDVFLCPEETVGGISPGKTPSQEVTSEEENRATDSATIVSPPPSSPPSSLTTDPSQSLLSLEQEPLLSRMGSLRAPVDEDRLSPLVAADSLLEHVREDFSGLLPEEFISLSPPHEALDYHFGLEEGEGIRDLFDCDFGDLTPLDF
Summary of the method: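 Gain or loss of reporter transcript, fitted against DMSO, reflects E2F1-driven transcription. Transiently transfected HepG2 dosed 24 h before RNA isolation. Quantified by fluorescent RT-PCR products separated by capillary electrophoresis.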

[12] = ATG_E_Box_CIS: Attagene CIS-FACTORIAL HepG2 Assay for human Enhancer Box (E-box) (AID 2282936); settings: HepG2 E-box cis-reporter transcription, actives raise or lower the signal
Summary of the method: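 E-box-driven reporter transcripts measured in transiently transfected HepG2 after 24 h exposure: RNA reverse-transcribed, PCR-amplified, fluorescently labelled, digested and resolved by capillary electrophoresis. Gain or loss relative to DMSO.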

[13] = ATG_M_61_CIS: Attagene CIS-FACTORIAL HepG2 Assay for M61 Transcription Factor (Internal Marker) (AID 2282937); settings: HepG2 Attagene CIS-FACTORIAL M61 internal marker reporter; actives raise or lower the signal
Summary of the method: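 This endpoint serves as an internal background control within a multiplexed HepG2 cis-reporter panel. Cells are exposed for 24 h; reporter mRNA is amplified, fluorescently labelled and sized by capillary electrophoresis, with DMSO as negative control.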

[14] = ATG_EGR_CIS: Attagene CIS-FACTORIAL HepG2 Assay for human Early Growth Response 1 (EGR1) (AID 2282938); settings: HepG2 Attagene CIS-FACTORIAL EGR reporter mRNA; actives raise or lower the signal
Summary of the method: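 HepG2, transient MRTU transfection (cis promoters), 24 h compound. RNA → RT (oligo-dT) → PCR → 6-FAM labelling → HpaI cut → CE fluorescence. Bidirectional fit, DMSO baseline.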

[15] = ATG_M_19_CIS: Attagene CIS-FACTORIAL HepG2 Assay for M19 Transcription Factor (Internal Marker) (AID 2282939); settings: HepG2 Attagene CIS-FACTORIAL M19 internal marker reporter; actives raise or lower the signal
Summary of the method: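 Transfect HepG2 with MRTU reporter library → dose chemical, 24 h → isolate total RNA, reverse-transcribe with oligo(dT) → PCR, 6-FAM label, HpaI cut (2 h, 37 C) → capillary electrophoresis. Bidirectional fit vs DMSO.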

[16] = ATG_ERE_CIS: Attagene CIS-FACTORIAL HepG2 Assay for Estrogen Response Element (ERE) (AID 2282940); settings: HepG2 ERE cis-reporter, Attagene RNA transcript; actives raise or lower the signal
Summary of the method: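 Transient MRTU transfection of human HepG2; cis-element promoters; 24 h dosing; total RNA → RT (oligo dT) → PCR → 6-FAM primer extension → HpaI digest → CE fluorescence. Bidirectional fit, DMSO baseline.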

[17] = ATG_Ets_CIS: Attagene CIS-FACTORIAL HepG2 Assay for human Erythroblast Transformation Specific (ETS) (AID 2282941); settings: HepG2 ETS cis-reporter transcription, actives raise or lower the signal
Summary of the method: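 Endogenous transcription factor activity read as reporter mRNA via RT-PCR and capillary electrophoresis, with gain or loss fitted bidirectionally against DMSO. Human HepG2 liver cells, transiently transfected CIS reporter constructs, 24 h exposure.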

[18] = biological target: Hepatocyte nuclear factor 3-beta (Homo sapiens) (UniProt Q9Y261); test: ATG_FoxA2_CIS: Attagene CIS-FACTORIAL HepG2 Assay for human Forkhead box A2 (FOXA2) (AID 2282942); settings: HepG2 cis-reporter transcription factor activity, 24 h; actives raise or lower the signal
Sequence of Hepatocyte nuclear factor 3-beta (Homo sapiens) (Q9Y261 whole entry, looked up): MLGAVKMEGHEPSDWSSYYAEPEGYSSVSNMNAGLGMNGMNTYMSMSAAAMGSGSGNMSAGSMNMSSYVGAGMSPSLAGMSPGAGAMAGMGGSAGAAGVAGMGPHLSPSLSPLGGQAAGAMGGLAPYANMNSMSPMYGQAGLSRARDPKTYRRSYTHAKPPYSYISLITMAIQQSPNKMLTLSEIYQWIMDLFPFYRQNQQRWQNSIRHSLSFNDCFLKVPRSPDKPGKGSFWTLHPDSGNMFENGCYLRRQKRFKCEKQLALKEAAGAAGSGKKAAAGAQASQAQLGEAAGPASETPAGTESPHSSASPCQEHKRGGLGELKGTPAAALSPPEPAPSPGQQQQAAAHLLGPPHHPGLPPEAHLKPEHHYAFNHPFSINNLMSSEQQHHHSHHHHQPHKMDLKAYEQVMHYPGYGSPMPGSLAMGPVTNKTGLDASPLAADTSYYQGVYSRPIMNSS
Summary of the method: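 Cells: HepG2, transient multiplex reporter transfection. Exposure 24 h. Detection: reporter-specific RT-PCR, fluorescent labelling, restriction digest, capillary electrophoresis. Analysis: bidirectional curve fit, DMSO as negative control.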

[19] = ATG_FoxO_CIS: Attagene CIS-FACTORIAL HepG2 Assay for human Forkhead box O (FoxO) (AID 2282943); settings: HepG2 Attagene cis-reporter, FoxO element, mRNA; actives raise or lower the signal
Summary of the method: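 Endogenous transcription factor activity read from multiplexed cis-promoter reporter transcripts in transiently transfected HepG2, 24 h after dosing. Reporter RNA measured via RT-PCR plus capillary electrophoresis of FAM-labeled products; gain or loss relative to DMSO.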

[20] = ATG_GATA_CIS: Attagene CIS-FACTORIAL HepG2 Assay for human GATA Binding Protein (AID 2282944); settings: HepG2 GATA cis-element reporter, Attagene multiplex mRNA; actives raise or lower the signal
Summary of the method: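 Transient MRTU transfection, HepG2, 24 h compound exposure. Total RNA → oligo(dT) RT → PCR → 6-FAM primer extension → HpaI cut → CE. Bidirectional fit vs DMSO.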

Measured: AC50

COCCOCCOC
inactive: all assays above

Nc1ccc2c(c1)C(=O)c1ccccc1C2=O
active: [16] 7.14 µM
inactive: all other assays above

NCC1(Cc2noc(=O)[nH]2)CCCCC1
not listed: [8] | [9]
inactive: all other assays above

CC(C)c1ccc(C(=O)N=C(N)N)cc1S(C)(=O)=O
active: [16] 71.7 µM
not listed: [8] | [9]
inactive: all other assays above

CC(CO)OC(C)CO (stereo not given) (tested in a mixture with another compound)
not listed: [8] | [10]
inactive: all other assays above

COc1cc(S(=O)(=O)O)c(C)cc1N=Nc1c(O)ccc2cc(S(=O)(=O)O)ccc12
not listed: [8] | [10]
inactive: all other assays above

CC(C)(C)c1cc(O)c(C(C)(C)C)cc1O
active: [1] 26 µM | [2] 23 µM | [3] 89.1 µM | [4] 30.2 µM | [5] 29.5 µM | [7] 31 µM | [10] 57.1 µM | [14] 31.1 µM | [16] 31 µM
not listed: [8] | [9]
inactive: all other assays above
